Reference: PubChem BioAssay
Values joined by “and” are separate entries in the source; they are usually repeats but may differ in a detail not shown here. Equal entries are not always repeated. For part of these data: Potency and affinity values are given separately. More than one record can exist for a structure, and the calls need not agree. Active and inactive are the calls of the source.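 How the source made its calls, unless noted: active means at least 20% inhibition of 6-phosphogluconate dehydrogenase activity; inactive means the rest.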

What was measured:
[1] = compounds altering circadian rhythm period length – cell-based, LOPAC library, luminescence reporter (AID 2774; call rule not given here;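 further: values are relative to mean of DMSO wells on each plate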); conditions: circadian reporter cells, at 7 µM, actives lie on both sides
[2] = system: Hepatitis C virus NS3 helicase; assay: blockers of NS3h binding to ssDNA – biochemical, fluorescence polarization, LOPAC1280 library, primary screen (AID 687035; in the data active means inhibition above about 37%); conditions: Purified HCV NS3 helicase, Cy5-dT15 ssDNA binding fluorescence polarization; stronger effect = higher value; concentration not given here
[3] = biological target: 6-phosphogluconate dehydrogenase, decarboxylating (Homo sapiens) (UniProt P52209); assay: inhibition of human phosphogluconate dehydrogenase – biochemical, recombinant enzyme, NADPH absorbance, primary screen (AID 1159550); conditions: recombinant 6PGD, NADPH absorbance 341 nm; at 10 µM; stronger effect = higher value
[4] = blockers of cellular phospholipid synthesis – cell-based, LOPAC library, screen 4, primary screen (AID 1347384; call rule not given here); conditions: animal cells, phospholipid biosynthesis inhibition screen; at 10 µM
[5] = MELAS cybrid and Rieske KO viability enhancers – cell-based, MELAS cybrids, Rieske KO mouse fibroblasts, CellTiter-Glo, primary screen (AID 1508586;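 active means mean z-score across replicates of 1.96 or higher in either the MELAS or the Rieske mutant cell line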;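 further: z relative to plate mean and SD of compound and empty wells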); conditions: low glucose
[6] = biological target: NAD(+) hydrolase SARM1 (Homo sapiens) (UniProt Q6SZW1); assay: blocking NAD cleavage by SARM1 SAM-TIR – cell lysate, NAD-Glo luminescence (AID 1508614;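 active means compound whose remaining NAD level is above about 45 nM, limit read from the data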); conditions: SAM-TIR HEK293T lysate NADase, at 1 µM, stronger effect = higher value
[7] = biological target: Mitogen-activated protein kinase 7 (Homo sapiens) (UniProt Q13164); assay: Gal4-ERK5 driven luciferase induction – cell-based, HTS, primary screen (AID 1508626;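 active means luciferase signal above three times the same-plate solvent-only control wells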;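 further: luciferase driven by Gal4-ERK5 fusion binding five Gal4 sites before minimal TATA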); conditions: HeLa Gal4-ERK5 transactivation, 18 h, at 5 µM, stronger effect = higher value
[8] = galactose survival enhancers in mitochondrial complex I cybrids – cell-based, galactose medium, ATP luminescence, primary screen (AID 1645843;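 active means z-score of at least 1.8 in each of two replicates, scored against plate mean and spread of sample wells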;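 further: positive z means more ATP and so rescue of galactose-driven cybrid death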); conditions: complex I mutant cybrid cells, 72 h, stronger effect = higher value
[9] = P. berghei load reduction in hepatocytes – cell-based, HepG2, luciferase luminescence, HepG2 viability, primary screen (AID 624349; in the data active means parasite load remaining mostly below about 12%, no sharp cut-off; inactive means mostly above about 10%;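 further: 100% = mean of DMSO negative control wells on the same plate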); conditions: P. berghei liver stage in HepG2, luciferase luminescence, concentration not given here; parasite load remaining: stronger effect = lower value; viability: measured here: HepG2 viability without parasites
[10] = viability loss with induced miR-34 in A549 – imaging, A549 dox-inducible miR-34, nuclei and caspase counts, primary screen (AID 1347080;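 active means compounds whose cell count with miR-34 switched on is under 0.7 times the count with it off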); conditions: A549 miR-34 inducible, Hoechst nuclei count, 48 h
[11] = blockers of polyQ-driven CASP3 activation – cell-based (AID 1583); conditions: polyglutamine-induced caspase-3 activation, cell assay; stronger effect = higher value;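 tested at 10 µM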
[12] = yeast 75Q aggregation reduction – 75Q-TubU reporter (AID 1593); conditions: Yeast 75Q polyglutamine aggregation reporter
[13] = restoration of touch response, mutant HTT neurons – whole organism, C. elegans mechanosensory neurons, N-terminal huntingtin (AID 1599); conditions: C. elegans polyQ-huntingtin mechanosensory neurons, stronger effect = higher value
[14] = blockers of cytochrome c efflux from mitochondria – biochemical, purified mitochondria (AID 1603); conditions: stronger effect = lower value;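 further: mouse liver mitochondria challenged with calcium chloride; signal normalized to the plate average as 100%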
[15] = polyglutamine aggregate formation blockers (AID 1604); conditions: polyglutamine-induced protein aggregation inhibition assay; stronger effect = higher value; tested at 2.5 µM
[16] = glutamate transport activators, MN-1 cells, MN-1 cell line (AID 1612); conditions: MN-1 motor neuron cells, stronger effect = higher value;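 further: tested at 1 µM final; 0% = mean of DMSO vehicle wells on each plate; positive means more glutamate uptake than control and negative means less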
[17] = GFP-Q80 aggregate reduction, neuronal-like cells, cell-based, NGF-treated PC12, GFPQ80 (AID 1614); conditions: PC12 NGF-treated GFP-polyQ80 inclusion reduction;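 further: lower means fewer inclusions and 0 means no inclusions at all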
[18] = 75Q-TubH aggregate inhibition, S. cerevisiae, yeast (AID 1616); conditions: S. cerevisiae 75Q-TubH polyglutamine aggregation suppression; stronger effect = higher value
[19] = EMT-state selective cytotoxicity in co-culture – imaging, PC-3E GFP, TEM4-18 mCherry, primary screen (AID 1345086;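 active means compounds killing one labelled cell type while sparing the other, by normalised counts and ratio limits, not self-fluorescent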;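 on all read-outs here: cells exposed to compound for 72 h before imaging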;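 on red/green cell ratio (normalised): normalised mesenchymal count divided by normalised epithelial count so high means epithelial killing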); conditions: PC-3E GFP / TEM4-18 mCherry co-culture, imaging cell counts, at 1 µM; for red/green cell ratio (normalised): actives lie on both sides, counts scaled to control wells, 1 = unselective
[20] = MELAS cybrid survival, CellTiter-Glo 48 h, stronger effect = higher value
[21] = Rieske KO mouse fibroblast survival, CellTiter-Glo 72 h
[22] = stronger effect = lower value, cell number ratio, induced over uninduced
[23] = measured here: relative caspase fold change +Dox/-Dox
[24] = measured here: total cells with miR-34 induction, stronger effect = lower value
[25] = measured here: total cells without miR-34 induction
[26] = measured here: epithelial PC-3E GFP cell survival
[27] = measured here: mesenchymal TEM4-18 mCherry cell survival

Sequence of Mitogen-activated protein kinase 7 (Homo sapiens) (Q13164 whole entry, looked up, the tested form may be a part): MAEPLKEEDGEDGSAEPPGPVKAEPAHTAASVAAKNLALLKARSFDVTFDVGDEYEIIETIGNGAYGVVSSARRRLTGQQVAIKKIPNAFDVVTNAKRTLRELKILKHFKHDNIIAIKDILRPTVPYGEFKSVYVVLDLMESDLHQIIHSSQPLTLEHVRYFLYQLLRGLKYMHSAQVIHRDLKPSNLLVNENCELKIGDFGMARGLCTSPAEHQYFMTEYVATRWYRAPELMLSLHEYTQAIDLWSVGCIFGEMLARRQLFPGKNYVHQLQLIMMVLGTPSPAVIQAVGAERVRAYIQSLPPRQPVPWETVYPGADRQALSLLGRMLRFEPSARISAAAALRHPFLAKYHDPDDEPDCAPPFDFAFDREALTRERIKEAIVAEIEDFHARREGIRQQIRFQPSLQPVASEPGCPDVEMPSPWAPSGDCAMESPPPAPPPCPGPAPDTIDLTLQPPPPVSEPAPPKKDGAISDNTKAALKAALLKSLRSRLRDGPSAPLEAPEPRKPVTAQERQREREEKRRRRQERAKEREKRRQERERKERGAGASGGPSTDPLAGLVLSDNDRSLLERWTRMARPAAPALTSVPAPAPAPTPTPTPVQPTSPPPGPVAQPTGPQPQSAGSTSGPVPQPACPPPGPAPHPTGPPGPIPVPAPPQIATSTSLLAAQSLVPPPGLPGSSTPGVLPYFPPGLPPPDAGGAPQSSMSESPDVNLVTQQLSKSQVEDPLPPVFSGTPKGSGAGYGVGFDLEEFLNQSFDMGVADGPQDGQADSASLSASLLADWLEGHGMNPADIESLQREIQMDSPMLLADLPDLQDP
Sequence of NAD(+) hydrolase SARM1 (Homo sapiens) (Q6SZW1 whole entry, looked up, the tested form may be a part): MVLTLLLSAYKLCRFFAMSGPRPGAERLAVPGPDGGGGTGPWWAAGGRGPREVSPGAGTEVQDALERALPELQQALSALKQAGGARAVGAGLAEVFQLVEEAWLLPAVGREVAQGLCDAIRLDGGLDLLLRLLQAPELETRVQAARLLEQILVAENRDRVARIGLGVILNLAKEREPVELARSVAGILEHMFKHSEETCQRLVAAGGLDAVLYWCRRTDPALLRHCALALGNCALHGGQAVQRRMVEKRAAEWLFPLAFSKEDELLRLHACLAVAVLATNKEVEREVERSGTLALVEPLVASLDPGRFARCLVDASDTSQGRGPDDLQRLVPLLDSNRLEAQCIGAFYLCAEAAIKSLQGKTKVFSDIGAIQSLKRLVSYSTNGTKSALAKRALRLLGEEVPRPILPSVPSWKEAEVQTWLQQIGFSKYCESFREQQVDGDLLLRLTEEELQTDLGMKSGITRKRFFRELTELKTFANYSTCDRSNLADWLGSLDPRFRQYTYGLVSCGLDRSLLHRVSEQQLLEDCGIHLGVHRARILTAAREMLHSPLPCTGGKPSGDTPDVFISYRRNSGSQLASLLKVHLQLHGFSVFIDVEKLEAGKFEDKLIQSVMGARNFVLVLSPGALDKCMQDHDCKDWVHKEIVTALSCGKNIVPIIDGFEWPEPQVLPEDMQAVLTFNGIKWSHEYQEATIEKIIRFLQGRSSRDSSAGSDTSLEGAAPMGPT
Sequence of 6-phosphogluconate dehydrogenase, decarboxylating (Homo sapiens) (P52209 whole entry, looked up): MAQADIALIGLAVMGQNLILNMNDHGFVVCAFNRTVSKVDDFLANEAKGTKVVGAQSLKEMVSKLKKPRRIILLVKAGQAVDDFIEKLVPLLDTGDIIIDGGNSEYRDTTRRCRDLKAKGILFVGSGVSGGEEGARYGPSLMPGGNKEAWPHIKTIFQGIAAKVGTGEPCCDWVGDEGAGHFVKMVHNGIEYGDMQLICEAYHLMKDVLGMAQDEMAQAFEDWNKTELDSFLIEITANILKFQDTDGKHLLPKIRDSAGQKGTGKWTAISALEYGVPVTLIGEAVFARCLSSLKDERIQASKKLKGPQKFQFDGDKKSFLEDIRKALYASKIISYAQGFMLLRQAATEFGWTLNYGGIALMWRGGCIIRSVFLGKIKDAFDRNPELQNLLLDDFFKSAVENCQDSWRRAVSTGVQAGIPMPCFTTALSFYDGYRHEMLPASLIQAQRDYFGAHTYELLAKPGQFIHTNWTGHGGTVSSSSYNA

C[C@]12CC[C@@H]3c4ccc(O)cc4CC[C@H]3[C@@H]1CC[C@@H]2O
period change [1]: 0.19 h (inactive)
inhibition [2]: -3% (inactive)
inhibition [3]: -7.69% (inactive)
outcome [4]: inactive
z-score [5, 20]: 1.01 (inactive) and 0.292 (inactive)
z-score [5, 21]: -0.193 and 1.1
remaining NAD [6]: 10 nM (inactive)
luciferase signal [7]: 184 AU (inactive)
z-score [8]: 0.115 (inactive) and -0.055 (inactive)

CCC(=O)OCC(=O)[C@@]1(OC(=O)CC)[C@@H](C)C[C@H]2[C@@H]3CCC4=CC(=O)C=C[C@]4(C)[C@@]3(Cl)[C@@H](O)C[C@@]21C
parasite load remaining [9]: 87.4% (inactive) and 97.8% (inactive)
viability [9]: 126% and 93.5%
inhibition [3]: -4.35% (inactive)
fold change [10, 22]: 0.914 (inactive) and 0.792 (inactive)
fold change [10, 23]: 1.6 and 1.23
cell count [10, 24]: 6840 and 6120
cell count [10, 25]: 7490 and 7730
z-score [5, 20]: 0.616 (inactive)
z-score [5, 21]: 1.23
remaining NAD [6]: 10 nM (inactive)
luciferase signal [7]: 188 AU (inactive)
z-score [8]: -1.24 (inactive)

Cc1ccc(N(CC2=NCCN2)c2cccc(O)c2)cc1
inhibition [11]: 0.92%
score [12]: 1.23
rescue above control [13]: -6.1
cytochrome c release ratio [14]: 0.77
inhibition of aggregation [15]: 56.3%
glutamate uptake change [16]: -12.3%
inclusion score [17]: 2
aggregation suppression score [18]: 1.42
period change [1]: -0.015 h (inactive)
inhibition [2]: -6% (inactive)
inhibition [3]: -2.41% (inactive)
red/green cell ratio (normalised) [19]: 1 (inactive)
normalised cell number [19, 26]: 0.96
normalised cell number [19, 27]: 0.97
outcome [4]: inactive
z-score [5, 20]: 0.136 (inactive) and 0.319 (inactive) and 0.784 (inactive)
z-score [5, 21]: -0.0354 and 0.524 and 0.332
remaining NAD [6]: 10 nM (inactive)
luciferase signal [7]: 116 AU (inactive)
z-score [8]: -0.355 (inactive) and 0.035 (inactive)

CCCCCCCCCCCC1=C(O)C(=O)C=C(O)C1=O
parasite load remaining [9]: 136% (inactive)
viability [9]: 84.4%
inhibition [3]: 15% (inactive)
red/green cell ratio (normalised) [19]: 0.91 (inactive)
normalised cell number [19, 26]: 1.09
normalised cell number [19, 27]: 1
fold change [10, 22]: 0.793 (inactive) and 1.27 (inactive)
fold change [10, 23]: 2.63 and 0.764
cell count [10, 24]: 7270 and 2440
cell count [10, 25]: 9160 and 1930
z-score [5, 20]: -0.242 (inactive)
z-score [5, 21]: -0.154
luciferase signal [7]: 40 AU (inactive)
z-score [8]: -0.595 (inactive)

COC(=O)c1cc(=O)c(O)c2c(O)c(O)ccc2c1
inhibition [3]: -4.56% (inactive)
red/green cell ratio (normalised) [19]: 0.88 (inactive)
normalised cell number [19, 26]: 1.21
normalised cell number [19, 27]: 1.06

COc1ccc(C(=O)c2ccc(O)cc2)c(O)c1O
inhibition [3]: -5.23% (inactive)
red/green cell ratio (normalised) [19]: 1.05 (inactive)
normalised cell number [19, 26]: 0.85
normalised cell number [19, 27]: 0.89

COc1cc(-c2coc3cc(OCc4ccccc4)c(OC)c(O)c3c2=O)cc(OCc2ccccc2)c1OC
inhibition [3]: 16.5% (inactive)
red/green cell ratio (normalised) [19]: 0.82 (inactive)
normalised cell number [19, 26]: 1.05
normalised cell number [19, 27]: 0.86

CN1C[C@H](C(=O)N[C@]2(C)O[C@@]3(O)[C@@H]4CCCN4C(=O)[C@H](Cc4ccccc4)N3C2=O)C[C@@H]2c3cccc4[nH]cc(c34)C[C@H]21
inhibition [11]: -12.1%
score [12]: 1.21
rescue above control [13]: 4.53
cytochrome c release ratio [14]: 1.48
inhibition of aggregation [15]: 29.7%
glutamate uptake change [16]: 15.4%
aggregation suppression score [18]: 1.29
period change [1]: 0.225 h (inactive)
parasite load remaining [9]: 81.1% (inactive) and 61.1% (inactive) and 32.5% (inactive)
viability [9]: 69.3% and 88.9% and 89.9%
inhibition [2]: -3% (inactive)
inhibition [3]: 6.21% (inactive)
red/green cell ratio (normalised) [19]: 1.38 (inactive)
normalised cell number [19, 26]: 1.07
normalised cell number [19, 27]: 1.48
fold change [10, 22]: 1.02 (inactive) and 0.955 (inactive) and 0.914 (inactive)
fold change [10, 23]: 1.31 and 1.01 and 2.52
cell count [10, 24]: 7530 and 7990 and 11700
cell count [10, 25]: 7390 and 8360 and 12800
outcome [4]: inactive
remaining NAD [6]: 10 nM (inactive)
luciferase signal [7]: 32 AU (inactive)
z-score [8]: -0.125 (inactive) and -0.835 (inactive)

COc1cc(OC)c2c(=O)c(-c3ccccc3)c(C)oc2c1OC
inhibition [3]: -9.49% (inactive)
red/green cell ratio (normalised) [19]: 1.02 (inactive)
normalised cell number [19, 26]: 1.09
normalised cell number [19, 27]: 1.11

O=c1cc(-c2ccc(O)cc2)oc2cc(O)cc(O)c12
inhibition [11]: 0.12%
score [12]: 1.67
rescue above control [13]: 2.14
cytochrome c release ratio [14]: 3.46
inhibition of aggregation [15]: -7.84%
glutamate uptake change [16]: -6.97%
inclusion score [17]: 1.5
aggregation suppression score [18]: 1.4
period change [1]: 0.02 h (inactive)
parasite load remaining [9]: 95.8% (inactive) and 11.3% (inactive) and 116% (inactive)
viability [9]: 94.9% and 100% and 77.5%
inhibition [2]: -1% (inactive)
inhibition [3]: -0.0494% (inactive)
red/green cell ratio (normalised) [19]: 0.91 (inactive)
normalised cell number [19, 26]: 1.2
normalised cell number [19, 27]: 1.09
outcome [4]: inactive
z-score [5, 20]: -0.412 (inactive)
z-score [5, 21]: 0.346
luciferase signal [7]: 64 AU (inactive)
z-score [8]: 2.56 (active) and -0.305 (inactive)

O=C(/C=C/C(=O)Oc1ccccc1C(=O)O)Oc1ccccc1C(=O)O
inhibition [3]: -15.7% (inactive)
red/green cell ratio (normalised) [19]: 1.09 (inactive)
normalised cell number [19, 26]: 1.17
normalised cell number [19, 27]: 1.27

COc1cc(OC)c2c(=O)cc(-c3ccccc3)oc2c1
inhibition [3]: 13.7% (inactive)
red/green cell ratio (normalised) [19]: 0.95 (inactive)
normalised cell number [19, 26]: 1.06
normalised cell number [19, 27]: 1.01

COc1cccc(-c2cc(=O)c3ccc(OC)cc3o2)c1
inhibition [3]: -2.44% (inactive)
red/green cell ratio (normalised) [19]: 1.01 (inactive)
normalised cell number [19, 26]: 1.02
normalised cell number [19, 27]: 1.03

CC(C)CCCC(C)[C@H]1CCC2C3CC=C4CC(=O)CC[C@]4(C)C3CC[C@@]21C (some centres not stated)
inhibition [3]: 11.7% (inactive)
red/green cell ratio (normalised) [19]: 0.87 (inactive)
normalised cell number [19, 26]: 1.01
normalised cell number [19, 27]: 0.88

COc1ccc2c(=O)c(OC)c(-c3ccccc3)oc2c1
inhibition [3]: 5.12% (inactive)
red/green cell ratio (normalised) [19]: 0.95 (inactive)
normalised cell number [19, 26]: 1.07
normalised cell number [19, 27]: 1.02

O=c1ccc2ccc(O)cc2o1
inhibition [3]: 5.77% (inactive)
red/green cell ratio (normalised) [19]: 0.88 (inactive)
normalised cell number [19, 26]: 1.05
normalised cell number [19, 27]: 0.93

O=C(O)[C@H](O)[C@@](O)(Cc1ccc(O)cc1)C(=O)O
inhibition [3]: 12.5% (inactive)
red/green cell ratio (normalised) [19]: 1.3 (inactive)
normalised cell number [19, 26]: 0.73
normalised cell number [19, 27]: 0.94

COc1cc(-c2coc3cc(OCc4ccccc4)c(OC)c(O)c3c2=O)cc(O)c1OC
inhibition [3]: 9.07% (inactive)
red/green cell ratio (normalised) [19]: 0.97 (inactive)
normalised cell number [19, 26]: 1.1
normalised cell number [19, 27]: 1.07
